Measured values published in publication PMC7862700, “An all-to-all approach to the identification of sequence-specific readers for epigenetic DNA modifications on cytosine”.

Key:
Assay in all cases: DAPPL (digital affinity profiling via proximity ligation, sequencing); 10 mM Tris-HCl pH 7.5, 50 mM NaCl, 1 mM DTT, 4% glycerol, room temperature, 30 min; GST-TFs on glutathione beads, 16-mer random dsDNA library, 0.1% formaldehyde crosslink after washing; high values mean tight binding
FLI1 = molecular target: T1, FLI1 (Homo sapiens, UniProt Q01543 1-452); conditions: protein: recombinant; tags: N-terminal GST; dsDNA, one strand shown
T1 sequence: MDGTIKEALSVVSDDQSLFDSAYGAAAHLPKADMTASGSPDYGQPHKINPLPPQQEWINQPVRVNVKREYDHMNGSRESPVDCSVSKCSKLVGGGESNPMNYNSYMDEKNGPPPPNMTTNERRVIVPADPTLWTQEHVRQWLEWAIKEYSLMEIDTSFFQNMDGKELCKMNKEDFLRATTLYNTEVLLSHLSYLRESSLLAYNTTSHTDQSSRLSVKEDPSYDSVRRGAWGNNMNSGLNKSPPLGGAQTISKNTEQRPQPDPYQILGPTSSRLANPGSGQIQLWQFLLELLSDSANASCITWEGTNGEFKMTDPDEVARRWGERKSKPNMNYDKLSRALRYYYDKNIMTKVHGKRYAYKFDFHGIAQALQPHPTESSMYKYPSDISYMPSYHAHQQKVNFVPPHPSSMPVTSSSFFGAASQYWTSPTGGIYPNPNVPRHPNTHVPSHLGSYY
Method in brief: (§1)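 GST fusions of human transcription factors were expressed in yeast and captured with glutathione beads. Once given DNA barcodes and pooled alongside a tag-only sample, they were incubated for 30 min at room temperature with 200 nmole of a random double-stranded 16-mer DNA library in Tris/NaCl/DTT/glycerol buffer, then washed, crosslinked (0.1% formaldehyde), proximity-ligated, PCR-amplified and sequenced on an Illumina NextSeq500. The binding signal of each hexamer is its read frequency for a factor divided by its frequency for the tag-only sample.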

ELK1 = molecular target: T2, ELK1 (Homo sapiens, UniProt P19419 1-428); conditions: protein: recombinant; tags: N-terminal GST; dsDNA, one strand shown
T2 sequence: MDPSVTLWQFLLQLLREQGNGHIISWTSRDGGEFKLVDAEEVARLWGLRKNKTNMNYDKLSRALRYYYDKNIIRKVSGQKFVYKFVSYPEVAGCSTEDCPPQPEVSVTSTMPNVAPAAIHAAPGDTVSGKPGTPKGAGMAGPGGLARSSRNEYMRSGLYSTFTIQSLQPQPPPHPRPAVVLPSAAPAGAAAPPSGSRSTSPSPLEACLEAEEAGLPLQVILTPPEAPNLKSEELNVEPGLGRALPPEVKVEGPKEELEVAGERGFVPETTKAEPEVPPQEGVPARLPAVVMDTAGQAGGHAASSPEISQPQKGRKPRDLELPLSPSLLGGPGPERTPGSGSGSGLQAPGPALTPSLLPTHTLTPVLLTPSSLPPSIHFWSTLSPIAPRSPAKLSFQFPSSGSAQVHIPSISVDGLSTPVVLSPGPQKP
Method in brief: as §1

GABPA = molecular target: T3, GABPA (Homo sapiens, UniProt Q06546 1-454); conditions: protein: recombinant; tags: N-terminal GST; dsDNA, one strand shown
T3 sequence: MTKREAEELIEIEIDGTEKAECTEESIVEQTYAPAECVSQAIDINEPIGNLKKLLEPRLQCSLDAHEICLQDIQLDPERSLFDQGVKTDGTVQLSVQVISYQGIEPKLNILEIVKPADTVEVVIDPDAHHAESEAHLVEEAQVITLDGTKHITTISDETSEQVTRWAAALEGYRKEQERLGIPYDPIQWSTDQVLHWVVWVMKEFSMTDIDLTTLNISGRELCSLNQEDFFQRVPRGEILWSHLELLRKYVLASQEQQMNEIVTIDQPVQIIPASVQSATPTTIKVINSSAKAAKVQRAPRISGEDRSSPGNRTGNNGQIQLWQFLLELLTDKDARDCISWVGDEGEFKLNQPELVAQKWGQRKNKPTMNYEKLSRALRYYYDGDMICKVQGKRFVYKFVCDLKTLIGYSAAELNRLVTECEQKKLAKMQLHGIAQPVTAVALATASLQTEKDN
Method in brief: as §1

ERG = molecular target: T4, ERG (Homo sapiens, UniProt P11308 1-479); conditions: protein: recombinant; tags: N-terminal GST; dsDNA, one strand shown
T4 sequence: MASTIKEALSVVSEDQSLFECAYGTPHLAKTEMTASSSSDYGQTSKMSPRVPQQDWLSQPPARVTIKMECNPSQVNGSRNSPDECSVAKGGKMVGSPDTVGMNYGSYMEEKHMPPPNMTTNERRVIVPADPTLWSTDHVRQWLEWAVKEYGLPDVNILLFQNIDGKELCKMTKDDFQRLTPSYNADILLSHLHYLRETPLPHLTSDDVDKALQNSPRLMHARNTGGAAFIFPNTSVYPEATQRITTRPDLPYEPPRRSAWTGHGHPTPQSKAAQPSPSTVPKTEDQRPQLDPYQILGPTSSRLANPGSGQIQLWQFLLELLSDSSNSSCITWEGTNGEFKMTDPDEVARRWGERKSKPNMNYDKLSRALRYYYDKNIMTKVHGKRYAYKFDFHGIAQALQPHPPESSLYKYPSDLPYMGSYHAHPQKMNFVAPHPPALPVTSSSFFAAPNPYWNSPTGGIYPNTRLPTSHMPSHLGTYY
Method in brief: as §1

ELF1 = ELF1 (Homo sapiens, UniProt P32519 1-619); conditions: protein: recombinant; tags: N-terminal GST; dsDNA, one strand shown
Sequence of ELF1 (P32519 whole entry): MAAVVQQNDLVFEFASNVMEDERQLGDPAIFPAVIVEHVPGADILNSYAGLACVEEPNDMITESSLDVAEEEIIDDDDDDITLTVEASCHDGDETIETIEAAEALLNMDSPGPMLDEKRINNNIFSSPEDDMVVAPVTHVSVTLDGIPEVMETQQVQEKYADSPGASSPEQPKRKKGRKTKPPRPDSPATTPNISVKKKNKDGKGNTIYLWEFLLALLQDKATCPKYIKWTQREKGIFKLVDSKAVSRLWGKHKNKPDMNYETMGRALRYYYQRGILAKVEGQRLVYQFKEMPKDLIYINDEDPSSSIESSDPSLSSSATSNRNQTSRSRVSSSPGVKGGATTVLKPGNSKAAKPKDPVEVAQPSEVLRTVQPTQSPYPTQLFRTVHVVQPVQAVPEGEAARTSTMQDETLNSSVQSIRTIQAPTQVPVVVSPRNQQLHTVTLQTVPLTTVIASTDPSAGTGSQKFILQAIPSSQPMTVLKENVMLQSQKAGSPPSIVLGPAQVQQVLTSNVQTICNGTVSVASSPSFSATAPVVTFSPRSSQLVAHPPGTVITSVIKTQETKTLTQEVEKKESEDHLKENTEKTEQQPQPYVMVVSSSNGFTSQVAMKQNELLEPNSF
Method in brief: as §1

EHF = molecular target: T5, EHF (Homo sapiens, UniProt Q9NZC4 1-300); conditions: protein: recombinant; tags: N-terminal GST; dsDNA, one strand shown
T5 sequence: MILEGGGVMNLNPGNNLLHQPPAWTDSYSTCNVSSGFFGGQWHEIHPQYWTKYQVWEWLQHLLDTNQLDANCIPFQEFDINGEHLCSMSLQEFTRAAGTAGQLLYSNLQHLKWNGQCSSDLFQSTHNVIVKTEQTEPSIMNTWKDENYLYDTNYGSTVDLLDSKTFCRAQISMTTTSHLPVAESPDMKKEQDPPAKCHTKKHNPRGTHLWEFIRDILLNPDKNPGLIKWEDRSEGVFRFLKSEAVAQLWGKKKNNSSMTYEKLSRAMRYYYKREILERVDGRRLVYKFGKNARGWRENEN
Method in brief: as §1

SPI1 = SPI1 (Homo sapiens, UniProt P17947 1-270); conditions: protein: recombinant; tags: N-terminal GST; dsDNA, one strand shown
Method in brief: as §1

SPIB = SPIB (Homo sapiens, UniProt Q01892 1-262); conditions: protein: recombinant; tags: N-terminal GST; dsDNA, one strand shown
Sequence of SPIB (Q01892 whole entry): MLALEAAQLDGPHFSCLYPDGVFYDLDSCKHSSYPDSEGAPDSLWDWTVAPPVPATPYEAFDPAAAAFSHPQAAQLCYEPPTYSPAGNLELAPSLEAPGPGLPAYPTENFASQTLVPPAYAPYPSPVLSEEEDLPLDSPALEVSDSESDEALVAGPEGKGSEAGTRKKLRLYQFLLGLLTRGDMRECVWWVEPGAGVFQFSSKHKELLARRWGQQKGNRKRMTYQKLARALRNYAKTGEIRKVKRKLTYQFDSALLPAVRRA
Method in brief: as §1

ELK3 = molecular target: T6, ELK3 (Homo sapiens, UniProt P41970 1-407); conditions: protein: recombinant; tags: N-terminal GST; dsDNA, one strand shown
T6 sequence: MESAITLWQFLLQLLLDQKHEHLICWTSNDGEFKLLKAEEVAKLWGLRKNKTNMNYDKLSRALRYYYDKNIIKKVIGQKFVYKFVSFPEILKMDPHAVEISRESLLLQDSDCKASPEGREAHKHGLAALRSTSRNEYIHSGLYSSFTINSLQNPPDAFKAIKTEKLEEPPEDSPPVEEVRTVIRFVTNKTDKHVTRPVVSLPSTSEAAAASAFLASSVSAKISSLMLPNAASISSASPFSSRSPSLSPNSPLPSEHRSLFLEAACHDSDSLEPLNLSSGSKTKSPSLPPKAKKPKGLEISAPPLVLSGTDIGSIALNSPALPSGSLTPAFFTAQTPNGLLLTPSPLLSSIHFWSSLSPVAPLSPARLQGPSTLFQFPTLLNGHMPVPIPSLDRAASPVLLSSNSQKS
Method in brief: as §1

FEV = molecular target: T7, FEV (Homo sapiens, UniProt Q99581 1-238); conditions: protein: recombinant; tags: N-terminal GST; dsDNA, one strand shown
T7 sequence: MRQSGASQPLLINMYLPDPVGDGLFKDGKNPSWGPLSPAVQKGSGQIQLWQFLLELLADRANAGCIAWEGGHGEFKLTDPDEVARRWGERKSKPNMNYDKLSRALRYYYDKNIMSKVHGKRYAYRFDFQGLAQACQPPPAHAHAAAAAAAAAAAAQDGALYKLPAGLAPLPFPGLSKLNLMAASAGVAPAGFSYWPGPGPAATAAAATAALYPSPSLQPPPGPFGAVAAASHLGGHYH
Method in brief: as §1

ETV5 = ETV5 (Homo sapiens, UniProt P41161 1-510); conditions: protein: recombinant; tags: N-terminal GST; dsDNA, one strand shown
Sequence of ETV5 (P41161 whole entry): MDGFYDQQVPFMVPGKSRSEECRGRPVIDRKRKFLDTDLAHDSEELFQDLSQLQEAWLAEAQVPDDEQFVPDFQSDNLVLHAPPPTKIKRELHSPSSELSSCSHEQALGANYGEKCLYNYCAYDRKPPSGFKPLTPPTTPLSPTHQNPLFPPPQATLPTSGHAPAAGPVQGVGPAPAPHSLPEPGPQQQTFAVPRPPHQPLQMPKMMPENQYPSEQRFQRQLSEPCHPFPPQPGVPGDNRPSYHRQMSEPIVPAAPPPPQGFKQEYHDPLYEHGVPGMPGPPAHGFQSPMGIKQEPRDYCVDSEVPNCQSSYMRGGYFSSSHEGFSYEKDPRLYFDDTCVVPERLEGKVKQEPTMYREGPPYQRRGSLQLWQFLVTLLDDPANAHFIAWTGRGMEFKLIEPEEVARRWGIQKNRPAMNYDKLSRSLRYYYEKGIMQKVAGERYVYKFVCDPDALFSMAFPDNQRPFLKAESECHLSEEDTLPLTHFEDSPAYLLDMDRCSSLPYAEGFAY
Method in brief: as §1

HSF1 = HSF1 (Homo sapiens, UniProt Q00613 1-529); conditions: protein: recombinant; tags: N-terminal GST; chain copies: 3; dsDNA, one strand shown
Sequence of HSF1 (Q00613 whole entry): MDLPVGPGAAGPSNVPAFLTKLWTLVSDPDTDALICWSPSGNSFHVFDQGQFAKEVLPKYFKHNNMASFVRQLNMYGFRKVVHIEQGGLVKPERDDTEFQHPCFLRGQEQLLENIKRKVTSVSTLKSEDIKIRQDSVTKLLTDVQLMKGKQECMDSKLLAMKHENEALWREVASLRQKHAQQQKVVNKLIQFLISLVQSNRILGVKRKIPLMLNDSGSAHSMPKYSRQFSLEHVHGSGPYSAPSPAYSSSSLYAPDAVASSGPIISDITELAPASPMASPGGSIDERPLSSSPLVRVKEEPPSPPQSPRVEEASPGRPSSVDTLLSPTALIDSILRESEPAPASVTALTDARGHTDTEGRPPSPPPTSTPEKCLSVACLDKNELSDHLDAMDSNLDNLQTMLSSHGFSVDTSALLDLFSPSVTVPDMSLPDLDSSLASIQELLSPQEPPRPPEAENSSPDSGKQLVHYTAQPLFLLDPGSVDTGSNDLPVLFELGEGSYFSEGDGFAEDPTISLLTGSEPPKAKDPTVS
Method in brief: as §1

SPIC = molecular target: T8, SPIC (Homo sapiens, UniProt Q8N5J4 1-248); conditions: protein: recombinant; tags: N-terminal GST; dsDNA, one strand shown
T8 sequence: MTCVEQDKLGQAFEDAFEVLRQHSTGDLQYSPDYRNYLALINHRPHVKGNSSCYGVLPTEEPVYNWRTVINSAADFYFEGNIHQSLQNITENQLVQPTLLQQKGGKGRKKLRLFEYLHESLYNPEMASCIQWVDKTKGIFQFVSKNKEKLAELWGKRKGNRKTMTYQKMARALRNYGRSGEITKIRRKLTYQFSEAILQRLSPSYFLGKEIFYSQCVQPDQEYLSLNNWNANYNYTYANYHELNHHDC
Method in brief: as §1

ELF4 = ELF4 (Homo sapiens, UniProt Q99607 1-663); conditions: protein: recombinant; tags: N-terminal GST; dsDNA, one strand shown
Sequence of ELF4 (Q99607 whole entry): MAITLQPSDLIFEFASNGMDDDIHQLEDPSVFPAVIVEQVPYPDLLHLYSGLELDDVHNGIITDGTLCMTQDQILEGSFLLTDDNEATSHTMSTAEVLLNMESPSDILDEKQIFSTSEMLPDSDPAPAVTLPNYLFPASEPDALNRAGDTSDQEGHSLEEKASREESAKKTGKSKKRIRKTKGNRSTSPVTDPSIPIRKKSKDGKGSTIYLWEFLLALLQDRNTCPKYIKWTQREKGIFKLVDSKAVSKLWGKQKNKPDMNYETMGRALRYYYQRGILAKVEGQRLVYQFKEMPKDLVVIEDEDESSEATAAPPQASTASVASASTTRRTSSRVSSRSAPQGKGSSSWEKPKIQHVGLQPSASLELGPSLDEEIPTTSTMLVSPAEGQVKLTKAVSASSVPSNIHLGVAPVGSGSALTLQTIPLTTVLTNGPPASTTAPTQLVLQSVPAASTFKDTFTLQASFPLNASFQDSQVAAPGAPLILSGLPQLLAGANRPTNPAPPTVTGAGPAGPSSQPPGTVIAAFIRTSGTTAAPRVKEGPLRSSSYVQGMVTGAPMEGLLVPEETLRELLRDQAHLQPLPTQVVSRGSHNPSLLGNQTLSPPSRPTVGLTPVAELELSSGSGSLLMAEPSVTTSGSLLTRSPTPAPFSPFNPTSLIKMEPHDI
Method in brief: as §1

ELK4 = molecular target: T9, ELK4 (Homo sapiens, UniProt P28324-2 1-405); conditions: protein: recombinant; tags: N-terminal GST; dsDNA, one strand shown
T9 sequence: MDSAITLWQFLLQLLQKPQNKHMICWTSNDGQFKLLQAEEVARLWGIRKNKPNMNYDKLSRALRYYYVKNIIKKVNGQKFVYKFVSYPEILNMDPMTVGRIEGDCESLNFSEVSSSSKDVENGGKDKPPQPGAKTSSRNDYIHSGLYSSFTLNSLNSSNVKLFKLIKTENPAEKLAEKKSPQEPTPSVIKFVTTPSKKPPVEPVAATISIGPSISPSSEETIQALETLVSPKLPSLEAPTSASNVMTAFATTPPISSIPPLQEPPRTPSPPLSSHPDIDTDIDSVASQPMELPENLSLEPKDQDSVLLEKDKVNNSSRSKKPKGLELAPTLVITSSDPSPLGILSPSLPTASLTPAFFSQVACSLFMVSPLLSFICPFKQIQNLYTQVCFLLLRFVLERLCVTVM
Method in brief: as §1

ETV2 = molecular target: T10, ETV2 (Homo sapiens, UniProt O00321 1-342); conditions: protein: recombinant; tags: N-terminal GST; dsDNA, one strand shown
T10 sequence: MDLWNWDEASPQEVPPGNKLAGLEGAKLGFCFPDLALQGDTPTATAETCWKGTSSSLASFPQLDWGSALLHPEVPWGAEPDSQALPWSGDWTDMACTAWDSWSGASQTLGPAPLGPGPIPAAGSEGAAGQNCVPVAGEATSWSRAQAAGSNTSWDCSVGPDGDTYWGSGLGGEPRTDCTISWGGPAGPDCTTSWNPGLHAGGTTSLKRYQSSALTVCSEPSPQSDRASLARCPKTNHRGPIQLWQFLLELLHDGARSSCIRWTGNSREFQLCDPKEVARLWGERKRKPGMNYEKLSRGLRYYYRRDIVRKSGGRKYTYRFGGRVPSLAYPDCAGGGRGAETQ
Method in brief: as §1

ELF3 = molecular target: T11, ELF3 (Homo sapiens, UniProt P78545 1-371); conditions: protein: recombinant; tags: N-terminal GST; dsDNA, one strand shown
T11 sequence: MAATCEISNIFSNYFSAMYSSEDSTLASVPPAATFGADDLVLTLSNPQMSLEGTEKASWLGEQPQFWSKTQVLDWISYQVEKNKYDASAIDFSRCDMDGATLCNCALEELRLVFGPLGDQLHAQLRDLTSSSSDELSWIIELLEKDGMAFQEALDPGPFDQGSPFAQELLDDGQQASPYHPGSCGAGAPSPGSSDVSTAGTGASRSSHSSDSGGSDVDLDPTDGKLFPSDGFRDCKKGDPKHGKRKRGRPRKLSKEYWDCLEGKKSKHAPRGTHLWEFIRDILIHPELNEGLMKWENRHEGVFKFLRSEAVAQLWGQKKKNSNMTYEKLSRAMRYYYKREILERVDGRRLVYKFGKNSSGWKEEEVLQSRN
Method in brief: as §1

CRX = CRX (Homo sapiens, UniProt O43186 1-299); conditions: protein: recombinant; tags: N-terminal GST; dsDNA, one strand shown
Sequence of CRX (O43186 whole entry): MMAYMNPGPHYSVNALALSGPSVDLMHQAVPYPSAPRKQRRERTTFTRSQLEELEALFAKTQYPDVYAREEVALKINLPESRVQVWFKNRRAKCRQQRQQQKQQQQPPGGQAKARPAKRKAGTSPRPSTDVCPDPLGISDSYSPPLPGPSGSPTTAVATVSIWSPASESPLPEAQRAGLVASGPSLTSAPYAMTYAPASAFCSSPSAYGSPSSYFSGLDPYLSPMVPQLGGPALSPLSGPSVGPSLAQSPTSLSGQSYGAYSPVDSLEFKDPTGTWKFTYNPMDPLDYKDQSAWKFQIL
Method in brief: as §1

ETV1 = ETV1 (Homo sapiens, UniProt P50549 1-477); conditions: protein: recombinant; tags: N-terminal GST; dsDNA, one strand shown
Sequence of ETV1 (P50549 whole entry): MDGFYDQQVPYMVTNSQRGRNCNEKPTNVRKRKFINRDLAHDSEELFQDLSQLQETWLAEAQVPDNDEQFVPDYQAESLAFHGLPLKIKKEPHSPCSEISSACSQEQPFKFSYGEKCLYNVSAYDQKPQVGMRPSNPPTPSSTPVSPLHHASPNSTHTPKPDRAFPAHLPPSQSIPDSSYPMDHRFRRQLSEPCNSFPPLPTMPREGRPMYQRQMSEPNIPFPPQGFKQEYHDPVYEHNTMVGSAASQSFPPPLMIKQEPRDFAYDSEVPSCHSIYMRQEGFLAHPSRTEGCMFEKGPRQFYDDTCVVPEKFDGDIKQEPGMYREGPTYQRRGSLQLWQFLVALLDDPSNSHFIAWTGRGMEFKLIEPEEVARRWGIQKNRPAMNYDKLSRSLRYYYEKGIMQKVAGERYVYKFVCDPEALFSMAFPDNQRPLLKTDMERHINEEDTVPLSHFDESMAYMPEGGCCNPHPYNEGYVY
Method in brief: as §1

## ATTTGG
FLI1
  binding signal: 1.44 fold enrichment (6-mer frequency, TF over GST control)
ELK1
  binding signal: 1.33 fold enrichment (6-mer frequency, TF over GST control)
GABPA
  binding signal: 1.39 fold enrichment (6-mer frequency, TF over GST control)
ERG
  binding signal: 1.36 fold enrichment (6-mer frequency, TF over GST control)
ELF1
  binding signal: 1.36 fold enrichment (6-mer frequency, TF over GST control)
EHF
  binding signal: 1.35 fold enrichment (6-mer frequency, TF over GST control)
SPI1
  binding signal: 1.38 fold enrichment (6-mer frequency, TF over GST control)
SPIB
  binding signal: 1.32 fold enrichment (6-mer frequency, TF over GST control)
ELK3
  binding signal: 1.33 fold enrichment (6-mer frequency, TF over GST control)
FEV
  binding signal: 1.4 fold enrichment (6-mer frequency, TF over GST control)
ETV5
  binding signal: 1.36 fold enrichment (6-mer frequency, TF over GST control)
HSF1
  binding signal: 1.5 fold enrichment (6-mer frequency, TF over GST control)
SPIC
  binding signal: 1.34 fold enrichment (6-mer frequency, TF over GST control)
ELF4
  binding signal: 1.26 fold enrichment (6-mer frequency, TF over GST control)
ELK4
  binding signal: 1.43 fold enrichment (6-mer frequency, TF over GST control)
ETV2
  binding signal: 1.37 fold enrichment (6-mer frequency, TF over GST control)
ELF3
  binding signal: 1.44 fold enrichment (6-mer frequency, TF over GST control)
CRX
  binding signal: 1.73 fold enrichment (6-mer frequency, TF over GST control)
ETV1
  binding signal: 1.36 fold enrichment (6-mer frequency, TF over GST control)
